Test results from PubChem BioAssay AID652039 (The Scripps Research Institute Molecular Screening Center, 2013).
About 3,300 (0.89%) of roughly 370,000 compounds were called active. The sample as a whole holds a higher share of actives than the screen did. Unmarked numbers belong to inactive results.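 The calls were made as follows: active = activation above the mean of all tested compounds plus 3 SD, computed per campaign excluding outliers beyond control limits (cut at about 13% in these data); inactive = the rest.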

target: Kallikrein-7 (Homo sapiens) (UniProt P49862); assay: activation of human kallikrein-7 proenzyme – biochemical, fluorescence intensity, primary screen (AID 652039); conditions: purified proKLK7, EDANS-DABCYL substrate fluorescence; at 7 µM; hits give high values; 100% is mature enzyme control, 0% vehicle
Sequence (P49862 whole entry, looked up): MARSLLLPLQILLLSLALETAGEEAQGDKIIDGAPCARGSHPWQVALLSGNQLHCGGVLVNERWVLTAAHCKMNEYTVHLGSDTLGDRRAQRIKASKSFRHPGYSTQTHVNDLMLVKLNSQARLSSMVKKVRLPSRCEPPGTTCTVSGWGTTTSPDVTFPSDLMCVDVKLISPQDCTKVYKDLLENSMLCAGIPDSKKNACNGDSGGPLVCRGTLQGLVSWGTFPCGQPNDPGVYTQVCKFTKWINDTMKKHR

Row | Structure (SMILES) | activation
1 | O=C(c1cccnc1)N(c1cc2sc(=O)oc2c2ccccc12)S(=O)(=O)c1ccccc1 | -0.78%
2 | N#Cc1ccccc1OC[C@@H](O)CN1CCC(C(O)(c2ccccc2)c2ccccc2)CC1 | 0.62%
3 | O=C(CCl)NC1CCCCN(Cc2cccc(C(F)(F)F)c2)C1=O (configuration not stated) | -0.51%
4 | Cc1ccc(-c2nnc(SCC(=O)Nc3ccc(Oc4ccccc4)cc3)n2Cc2ccco2)cc1 | -0.21%
5 | CCN1CCN(C(=O)c2cc3cc4ccc(OC)cc4nc3s2)CC1 | 68.7% (active)
6 | COc1cccc(C(=O)Nc2cc3c(cc2Br)OCCCO3)c1 | -0.41%
7 | COCc1cc(C)nc(SCC(=O)Nc2cccc(C)c2)c1C#N | 0.51%
8 | C=CCN(C(=O)[C@@H](CCCC)[C@@H](O)c1ccc(Cl)cc1)c1ccccc1 | 0.33%
9 | Cc1ccc(NC(=O)CN(C)C(=O)COC(=O)c2nccnc2N)cc1 | 8.05%
10 | Clc1cccc(Cl)c1OCCOCCNCc1ccccc1 | -0.51%
11 | COc1ccc(CN2C/C(=C/c3ccccc3)N3C(=O)C[C@@H](c4ccccc4)N=C23)c(OC)c1 | -0.63%
12 | COC(=O)[C@H](C(C)C)N1CCc2nnn(Cc3ccc(C)cc3)c2-c2ccccc2S1(=O)=O | -0.1%
13 | Cc1ccccc1SCC(=O)OCC(=O)N1CC(=O)Nc2ccccc21 | 0.52%
14 | COc1cc(Cl)c(C)cc1NC(=O)COC(=O)c1cc(SC)ccc1Cl | -0.31%
15 | Cc1ccccc1Nc1c(-c2ccccc2)nc2ncccn12 | 0.74%
16 | CC1(C)CN(c2ccc(-c3ccnc4ncnn34)cc2)C1=O | 29.6% (active)
17 | CC1CCN(C(=O)Cn2cc(C(=O)c3ccco3)c3ccccc32)CC1 | 0.78%
18 | O=C(Nc1nncs1)c1ccccc1NS(=O)(=O)c1cccs1 | 16.3% (active)
19 | Cc1ccc(-n2c(SCC(=O)Nc3ccc(S(=O)(=O)Nc4nccs4)cc3)nnc2-c2ccccn2)cc1 | 0.68%
20 | COc1ccc2nc(Nc3nc4cc5c(cc4s3)OCCO5)sc2c1 | 17.3% (active)
21 | CCC(Oc1ccccc1)C(=O)OCC(=O)Nc1c(C)nn(-c2ccccc2)c1C (configuration not stated) | -0.3%
22 | COC(=O)[C@]12C[C@H](CC(=O)NCc3cccc4ccccc34)C(=O)N(CCc3ccc(OC)c(OC)c3)C1=C[C@H](C1CCCC1)O[C@@H]2C | 0.51%
23 | CC(C)CNC(=O)OCc1cn(Cc2ccc(F)cc2)nn1 | -0.65%
24 | Cc1nn(Cc2ccccc2)c(C)c1C(=O)NCCCN1CCCC1=O | -0.1%
25 | CCOC(=O)NN1C(=O)c2ccccc2NC1c1cccc(O)c1 (configuration not stated) | 26.7% (active)
26 | COC(=O)C1=C(C)OC(N)=C(C#N)C1c1cc(OC)ccc1OC (configuration not stated) | 30.7% (active)
27 | O=C(CSc1nc2ccccc2s1)N=Nc1c(O)[nH]c2ccccc12 | 0.68%
